The source of these data is the supplement of paper PMC6953052.

± gives the standard deviation of the averaged measurements. Whole data set: some 1,700 compounds, median “fraction of GFP-LC3-positive cells (≥5 vesicles/cell)” near 0.058, cut for the highest 2% near 0.59. This is one part of a sample in which the highest values are shown more often than they occur.

In the assay the test system is CbCln3 +/+ GFP-LC3 cerebellar neuronal cells. Nature of the assay: fraction of GFP-LC3-positive cells (≥5 vesicles/cell); higher = more autophagosome accumulation. The procedure, abridged: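 Values are the duplicate-averaged fraction of cells passing a GFP-LC3 vesicle cutoff, counted per cell in CellProfiler with out-of-focus images excluded. That cutoff is 5 or more vesicles. Wild-type or mutant CbCln3 cerebellar cells stably expressing GFP-LC3 (2 × 10^3/well, 384-well) were given ~50 nL compound in DMSO by pin transfer for 24 h at 33 °C, then fixed in 3.2% PFA and imaged at 10×, three fields per well.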
On to `O=c1[nH]c(=O)n([C@H]2C[C@H](O)[C@@H](CO)O2)cc1I` [Idoxuridine], for which the “fraction of GFP-LC3-positive cells” value was determined as 0.122.
`CC(C)(C)NC[C@H](O)COc1nsnc1N1CCOCC1.O=C(O)/C=C\C(=O)O` [Timolol maleate salt]: the “fraction of GFP-LC3-positive cells” value is 0.0791.
In the case of `CSc1ccc2c(c1)N(CCC1CCCCN1C)c1ccccc1S2.Cl` (stereo unspecified) [Thioridazine hydrochloride], the “fraction of GFP-LC3-positive cells” value amounted to 0.103.
With `O=C(CCCN1CCC(O)(c2ccc(Br)cc2)CC1)c1ccc(F)cc1` [Bromperidol], the “fraction of GFP-LC3-positive cells” value is 0.0553.
As for `CC(C)COCC(CN(Cc1ccccc1)c1ccccc1)N1CCCC1` (stereo unspecified), the “fraction of GFP-LC3-positive cells” value amounted to 0.773.
`CC(C)COCC(CN(Cc1ccccc1)c1ccccc1)N1CCCC1.Cl` (stereo unspecified) [Bepridil hydrochloride]: the “fraction of GFP-LC3-positive cells” value came to 0.0674.
Turning to `Cl.c1ccc(CN(CC2=NCCN2)c2ccccc2)cc1` [Antazoline hydrochloride], the “fraction of GFP-LC3-positive cells” value was found to be 0.048.
Consider `NC[C@H]1O[C@H](OC2[C@@H](N)C[C@@H](N)[C@H](O)[C@H]2O[C@@H]2O[C@H](CO)[C@@H](O)[C@H]2O)[C@H](N)[C@@H](O)[C@@H]1O.O=S(=O)(O)O` (stereo partly specified) [Ribostamycin sulfate salt], for which the “fraction of GFP-LC3-positive cells” value is 0.0446.
With `CC(C[N+](C)(C)C)OC(N)=O.[Cl-]` (stereo unspecified) [Bethanechol chloride], the “fraction of GFP-LC3-positive cells” value came out at 0.0276.
On to `COc1cc(OC)c(C(=O)CCCN2CCCC2)c(OC)c1.Cl` [Buflomedil hydrochloride], for which the “fraction of GFP-LC3-positive cells” value was 0.0492.
As to `Nc1ccc(S(=O)(=O)Nc2ccnn2-c2ccccc2)cc1` [Sulfaphenazole], the “fraction of GFP-LC3-positive cells” value worked out at 0.0807.
Under `Cl.NCc1ccc(S(N)(=O)=O)cc1` [Mafenide hydrochloride] stands 0.087; under `CCCCOc1cc(C(=O)OCCN(CC)CC)ccc1N.Cl` [Benoxinate hydrochloride], 0.0443.
With `C[N+](C)(C)CCCCCC[N+](C)(C)C.O.O.[Br-].[Br-]` [Hexamethonium dibromide dihydrate], the “fraction of GFP-LC3-positive cells” value was 0.0307.
Under `O=S(=O)(NCCNC/C=C/c1ccc(Br)cc1)c1cccc2cnccc12` stands 0.0303 ± 0.022.
Regarding `CS(=O)(=O)Nc1ccc([N+](=O)[O-])cc1Oc1ccccc1` [Nimesulide], the “fraction of GFP-LC3-positive cells” value amounted to 0.0281.
On to `Cn1c([N+](=O)[O-])cnc1COC(N)=O` [Ronidazole], for which the “fraction of GFP-LC3-positive cells” value is 0.116.
Consider `NC(=O)c1ccc(-c2nc(-c3ccc4c(c3)OCO4)c(-c3ccccn3)[nH]2)cc1`, for which the “fraction of GFP-LC3-positive cells” value is 0.0591.
As for `CCCCC/C=C\C/C=C\CCCCCCCC(N)=O`, the “fraction of GFP-LC3-positive cells” value amounted to 0.0698.
For `CCCCC/C=C\C/C=C\CCCCCCCC(N)=O` [Linoleamide], the “fraction of GFP-LC3-positive cells” value turned out to be 0.0419.
Under `C=C(C)[C@@H]1CC[C@]2(C(=O)O)CC[C@]3(C)[C@H](CC[C@@H]4[C@@]5(C)CC[C@H](O)C(C)(C)[C@@H]5CC[C@]43C)[C@@H]12` [Betulinic acid] stands 0.0607.
